# Laboratory results from PubChem BioAssay (Tox21).
# “And” between values parts separate entries of the source, which are not always exact repeats. Equal entries are not always repeated. Records with an inconclusive call do not appear. A call without a number means that no potency is given here. Where a structure was tested more than once in an assay, its records may differ in their call. The source made the active and inactive calls. Unless noted, the call rests on the fitted dose curve.
# How the values were obtained:
# [1] = qHTS assay to identify small molecule agonists of the vitamin D receptor (VDR) signaling pathway - cell viability counter screen (AID 743224; active means well fitted curve in the direction sought with a large enough effect in the repeat runs; an effect the other way counts as inactive or inconclusive; further: nearly all actives have a fitted effect of over 50% in size; further: potency means the concentration at half of the fitted maximal effect)
# How it was run: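 VDR-bla cells, 4 h after plating, exposed to compounds for 16 h at 37C; viability then read in the same wells as CellTiter-Glo luminescence after 30 min at room temperature, following the bla FRET read.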
# [2] = qHTS assay to identify small molecule antagonists of the vitamin D receptor (VDR) signaling pathway - cell viability counter screen (AID 743225; active means well fitted curve in the direction sought with a large enough effect in the repeat runs; an effect the other way counts as inactive or inconclusive; further: nearly all actives have a fitted effect of over 50% in size; further: potency means the concentration at half of the fitted maximal effect)
# How it was run: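 HEK293T VDR-bla; cpd + 1a,25-(OH)2D3 3 nM final, 16 h 37C/5% CO2; B/G FRET substrate 2 h RT; then CellTiter-Glo 30 min RT, luminescence.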
# [3] = qHTS assay to identify small molecule agonists of the NFkB signaling pathway - cell viability counter screen (AID 1159515); further: series mostly up to about 61 µM; nearly all actives have a fitted effect of over 55% in size
# How it was run: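 NFkB-bla ME-180 cells, 2,000/well, plated overnight at 37 C; compound added for 5 hr at 37 C. Viability read in the same wells as the bla reporter, by CellTiter-Glo luminescence after 30 min at room temperature.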
# [4] = qHTS assay to identify small molecule agonists of the endoplasmic reticulum stress response signaling pathway (AID 1159516; active means well fitted activation curve with a large enough effect in the signal ratio in the repeat runs, not every such curve was filed as active; the % refers to the signal ratio; further: potency means the concentration at half of the fitted maximal effect)
# How it was run: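 CellSensor ESRE-bla HeLa cells, 1,500 per well, plated overnight, then exposed to compounds for 5 hr at 37 C. Beta-lactamase reporter read with LiveBLAzer B/G FRET substrate after 2 hr at room temperature, 405 nm excitation, 460 and 530 nm emission.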
# [5] = qHTS assay to identify small molecule agonists of the endoplasmic reticulum stress response signaling pathway - cell viability counter screen (AID 1159517);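 further: HeLa cells carrying an ER stress response element beta-lactamase reporter; series mostly up to about 61 µM; nearly all actives have a fitted effect of over 50% in size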
# How it was run: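 Luminescence readout: CellTiter-Glo, 30 min RT, same wells as the ESRE-bla reporter read. HeLa ESRE-bla, 1,500 cells/well, o/n 37 C; cpd 5 hr 37 C/5% CO2.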
# [6] = qHTS assay to identify small molecule antagonists of the retinoid-related orphan receptor gamma (ROR-gamma) signaling pathway - cell viability counter screen (AID 1159520; active means well fitted curve in the direction sought with a large enough effect in the repeat runs; an effect the other way counts as inactive or inconclusive; further: nearly all actives have a fitted effect of over 50% in size)
# How it was run: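 Tet-on ROR gamma CHO cells (1,000/well) were plated 4 hr, given compounds in DMSO for 2 hr at 37 C, then induced with 1 uM final doxycycline for 16 hr. Viability was read as ATP by CellTiter-Glo luminescence after 30 min.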
# [7] = molecular target: Nuclear receptor ROR-gamma (Homo sapiens) (UniProt P51449); experiment: qHTS assay to identify small molecule antagonists of the retinoid-related orphan receptor gamma (ROR-gamma) signaling pathway (AID 1159521; active means well fitted curve in the direction sought with a large enough effect in the repeat runs; an effect the other way counts as inactive or inconclusive; further: nearly all actives have a fitted effect of over 50% in size; further: potency means the concentration at half of the fitted maximal effect)
# How it was run: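 Cells were plated, rested 4 h at 37 C, exposed to compounds for 2 h, then given 1 uM final doxycycline hyclate to induce RORγ expression. After 16 h, ONE-Glo luminescence from the ROR response element reporter was measured.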
# [8] = qHTS assay to identify small molecule agonists of the AP-1 signaling pathway - cell viability counter screen (AID 1159525); further: nearly all actives have a fitted effect of over 55% in size; further: potency means the concentration at half of the fitted maximal effect
# How it was run: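 ME-180 AP-1-bla, 2500 cells/well, Opti-MEM + 0.5% dialyzed FBS; overnight 37 °C; cpd 15-pt titration, 5 h 37 °C; CellTiter-Glo 30 min RT; luminescence read; normalised to TOAB and DMSO controls.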
# [9] = qHTS assay to identify small molecule agonists of the AP-1 signaling pathway (AID 1159526)
# [10] = molecular target: Retinoic acid receptor RXR-alpha (Homo sapiens) (UniProt P19793); experiment: qHTS assay to identify small molecule agonists of the RXR signaling pathway (AID 1159527); further: nearly all actives have a fitted effect of over 35% in size; further: potency means the concentration at half of the fitted maximal effect
# Chain of Retinoic acid receptor RXR-alpha (Homo sapiens) (P19793 whole entry, looked up): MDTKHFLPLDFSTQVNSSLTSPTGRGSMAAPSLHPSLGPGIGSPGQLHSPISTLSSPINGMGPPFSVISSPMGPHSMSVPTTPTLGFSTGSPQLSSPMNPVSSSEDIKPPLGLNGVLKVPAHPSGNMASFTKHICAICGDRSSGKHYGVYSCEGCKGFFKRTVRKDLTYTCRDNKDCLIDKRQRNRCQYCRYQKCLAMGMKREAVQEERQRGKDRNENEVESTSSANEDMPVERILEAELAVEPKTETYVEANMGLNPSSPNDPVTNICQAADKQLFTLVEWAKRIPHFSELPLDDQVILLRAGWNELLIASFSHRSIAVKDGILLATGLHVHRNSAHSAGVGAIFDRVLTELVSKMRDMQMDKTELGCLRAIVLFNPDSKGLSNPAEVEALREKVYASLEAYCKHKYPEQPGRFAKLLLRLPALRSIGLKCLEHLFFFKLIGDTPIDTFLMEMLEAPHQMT
# How it was run: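 Cells plated at 2,000/well, rested 5 hr at 37 C, pin-dosed with DMSO compound solutions, incubated 16 hr, then loaded with B/G FRET substrate for 2 hr at RT before dual-emission fluorescence reading.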
SMILES,Potency [1],Potency [2],Potency [3],Potency [4],Potency [5],Potency [6],Potency [7],Potency [8],outcome [9],Potency [10],activation [9],activation [10]
CCCCC(CC)COC(=O)c1ccc(C(=O)OCC(CC)CCCC)cc1 (stereo not given),inactive,inactive,inactive,inactive,inactive,inactive,inactive,inactive,inactive,inactive,,
NC(=O)c1ncn([C@@H]2O[C@H](CO)[C@@H](O)[C@H]2O)n1,,,inactive,inactive,,inactive,4.56 µM (active) and 3.76 µM (active),inactive,inactive,inactive,,
CC(C)(C)NC[C@H](O)COc1nsnc1N1CCOCC1,,inactive,inactive,inactive,inactive,inactive,inactive,inactive,inactive,inactive,,
COCN(COC)c1nc(N(COC)COC)nc(N(COC)COC)n1,,inactive,inactive,inactive,inactive,inactive,inactive,inactive,inactive,inactive,,
N[C@@H](Cc1cc(I)c(Oc2ccc(O)c(I)c2)c(I)c1)C(=O)O,,inactive,inactive,inactive,inactive,inactive,inactive,inactive,inactive,inactive,,
COc1ccc([C@@H]2CC(=O)c3c(O)cc(O[C@@H]4O[C@H](CO[C@@H]5O[C@@H](C)[C@H](O)[C@@H](O)[C@H]5O)[C@@H](O)[C@H](O)[C@H]4O)cc3O2)cc1OC,,inactive,inactive,inactive,inactive,inactive,inactive,inactive,inactive,inactive,,
O=C1OC(=O)c2c(Cl)c(Cl)c(Cl)c(Cl)c21,,inactive,inactive,inactive,inactive,inactive,inactive,inactive,inactive,inactive,,
Nc1cccc(N)n1,,inactive,inactive,inactive,inactive,inactive,inactive,inactive,inactive,inactive,,
Cc1ccc(C(C)C)cc1,,inactive,inactive,inactive,inactive,inactive,inactive,inactive,inactive,inactive,,
CC(C=O)Cc1ccc(C(C)(C)C)cc1 (stereo not given),,inactive,inactive,inactive,inactive,inactive,inactive,inactive,inactive,inactive,,
CC(O)CNCC(C)O (stereo not given),,inactive,inactive,inactive,inactive,inactive,inactive,inactive,inactive,inactive,,
COc1cc(NC(=O)CC(C)=O)c(OC)cc1Cl,,inactive,inactive,inactive,inactive,inactive,inactive,inactive,inactive,inactive,,
Cc1nnc(NS(=O)(=O)c2ccc(N)cc2)s1,,inactive,inactive,inactive,inactive,inactive,inactive,inactive,inactive,inactive,,
O=[N+]([O-])c1ccccc1C(F)(F)F,,inactive,inactive,inactive,inactive,inactive,inactive,inactive,inactive,inactive,,
O=c1c(O)c(-c2ccc(O)c(O)c2)oc2cc(O)cc(O)c12,,inactive,inactive,inactive,inactive,inactive,inactive and 43.6 µM (active) and 54.5 µM (active),inactive,inactive,inactive,,
CC(=O)Nc1ccc(CC(=O)O)cc1,,inactive,inactive,inactive,inactive,inactive,inactive,inactive,inactive,inactive,,
O=C(O)C1=NN(c2ccc(S(=O)(=O)O)cc2)C(=O)C1,,inactive,inactive,inactive,inactive,inactive,inactive,inactive,inactive,inactive,,
NC(N)=S,,inactive,inactive,inactive,inactive,inactive,inactive,inactive,inactive,inactive,,
O=c1n(CCCN2CCN(c3cccc(Cl)c3)CC2)nc2ccccn12,,inactive,inactive,inactive,inactive,inactive,inactive,inactive,inactive,inactive,,
O=C(NCC1CCCCN1)c1cc(OCC(F)(F)F)ccc1OCC(F)(F)F (stereo not given),,inactive,inactive,inactive,inactive,inactive,inactive,inactive,inactive,inactive,,
CC(CN1c2ccccc2Sc2ccccc21)N(C)C (stereo not given),49.5 µM (active) and 43.6 µM (active),21.9 µM (active),inactive,inactive,inactive,inactive,24.6 µM (active) and 54.5 µM (active),inactive,,inactive,,
Nc1nc(N)c2nc(-c3ccccc3)c(N)nc2n1,inactive,inactive,inactive,49 µM (active) and 21.3 µM (active),inactive,inactive,inactive,inactive,,19 µM (active),,

SMILES,Potency [1],Potency [2],Potency [3],Potency [4],Potency [5],Potency [6],Potency [7],Potency [8],outcome [9],Potency [10],activation [9],activation [10]
CC/C=C(\C(=O)N[C@@H]1C(=O)N2C(C(=O)OCOC(=O)C(C)(C)C)=C(COC(N)=O)CS[C@H]12)c1csc(N)n1,,inactive,inactive,inactive,inactive,inactive,inactive,inactive,inactive,inactive,,
CO[Si](CCCNCCN)(OC)OC,,inactive,inactive,inactive,inactive,inactive,inactive,inactive,inactive,inactive,,
COc1ccc(N)c(OC)c1,,inactive,inactive,inactive,inactive,inactive,inactive,inactive,inactive,inactive,,
Cc1cc(C)cc(O)c1,,inactive,inactive,inactive,inactive,inactive,inactive,inactive,inactive,inactive,,
C=CC(C)(C)C,,inactive,inactive,inactive,inactive,inactive,inactive,inactive,inactive,inactive,,
CC(=O)OC/C=C(\C)CCC=C(C)C,,inactive,inactive,inactive,,inactive,inactive,inactive,inactive,inactive,,
Cc1ccccc1C=O,inactive,inactive,inactive,inactive,,inactive,inactive,inactive,inactive,inactive,,
CC1=CC(=O)CC(C)(C)C1,,inactive,inactive,inactive,,inactive,2.5 µM (active) and inactive,25.3 µM (active) and inactive,inactive,inactive,,
CS(=O)(=O)c1ccc(Cl)cc1,inactive,inactive,inactive,inactive,,inactive,inactive,inactive,inactive,inactive,,
COc1ccc2cc3[n+](cc2c1OC)CCc1cc2c(cc1-3)OCO2,inactive,,inactive,inactive,,inactive,inactive,inactive,inactive,,,
Oc1ccc(Cc2ccccc2O)cc1,,inactive,inactive,inactive,,inactive,inactive,inactive,inactive,inactive,,
Cc1ccc(Cl)cc1,inactive,inactive,inactive,inactive,,inactive,inactive,inactive,inactive,inactive,,
O=C(O)Cc1c[nH]c2ccccc12,inactive,inactive,inactive,inactive,,inactive,inactive,inactive,inactive,inactive,,
CC(C)=CCC/C(C)=C/C=O,inactive,inactive,inactive,inactive,,inactive,inactive,inactive,inactive,inactive,,
CCCCCCCCCCCCCC(=O)O,,inactive,inactive,inactive,,inactive,inactive,inactive,inactive,inactive,,
CCCCCCCCO,inactive,inactive,inactive,inactive,,inactive,inactive,inactive,inactive,inactive,,
Nc1cccc(C(F)(F)F)c1,inactive,inactive,inactive,inactive,,inactive,inactive,inactive,inactive,inactive,,
OCc1ccc(Cl)cc1Cl,inactive,inactive,inactive,inactive,,inactive,inactive,inactive,inactive,inactive,,
Cc1cc(CC(=O)O)n(C)c1C(=O)c1ccc(Cl)cc1,inactive,inactive,inactive,inactive,,inactive,inactive,inactive,inactive,inactive,,
CC1(C)C(=O)N(Cl)C(=O)N1Cl,inactive,inactive,inactive,inactive,,inactive,inactive,inactive,inactive,inactive,,
CCCOC(=O)NCCCN(C)C,inactive,inactive,inactive,inactive,,inactive,inactive,inactive,inactive,21.9 µM (active) and inactive,,
C=C1C[C@]23C[C@@]1(O)CC[C@H]2[C@@]12C=C[C@H](O)[C@@](C)(C(=O)O1)[C@H]2[C@@H]3C(=O)O,inactive,inactive,inactive,inactive,,inactive,inactive,inactive,inactive,inactive,,

SMILES,Potency [1],Potency [2],Potency [3],Potency [4],Potency [5],Potency [6],Potency [7],Potency [8],outcome [9],Potency [10],activation [9],activation [10]
O=C(Cl)c1ccc(C(=O)Cl)cc1,inactive,inactive,inactive,inactive,,inactive,inactive,inactive,inactive,inactive,,
NCCNCCNCCN,inactive,inactive,inactive,inactive,,inactive,inactive,inactive,inactive,inactive,,
c1cnc2c(c1)ccc1cccnc12,,5.49 µM (active) and 7.76 µM (active),inactive,inactive,,inactive,1.95 µM (active) and 5.45 µM (active) and 6.11 µM (active),inactive,,,,
CCCCC(=O)O,inactive,inactive,inactive,inactive,,inactive,inactive,inactive,inactive,inactive,,
CCn1cc(C(=O)O)c(=O)c2cc3c(cc21)OCO3,inactive,inactive,inactive,inactive,,inactive,inactive,inactive,inactive,inactive,,
COC(=O)OC,inactive,inactive,inactive,inactive,,inactive,inactive,inactive,inactive,inactive,,
CCCCCNCCCCC,inactive,inactive,inactive,inactive,,inactive,inactive,inactive,inactive,inactive,,
CCCCCCCCCCCC(=O)N(C)CC(=O)O,,inactive,inactive,inactive,,inactive,inactive,inactive,,,-13.8% [at 6.97 µM] (inactive),1.89% [at 6.98 µM] (inactive)
Cc1ncc(CO)c(CO)c1O,inactive,inactive,inactive,inactive,,inactive,inactive,inactive,inactive,inactive,,
N#CCC(=O)O,inactive,inactive,inactive,inactive,,inactive,inactive,inactive,inactive,inactive,,
NC(=O)NC(N)=O,inactive,inactive,inactive,inactive,,inactive,inactive,inactive,inactive,inactive,,
CCCOCC(C)O (stereo not given),,inactive,inactive,inactive,,inactive,inactive,inactive,inactive,inactive,,
C=CC(=O)NCOCCCC,inactive,inactive,inactive,inactive,,inactive,inactive,inactive,inactive,,,
CCOC(=O)c1ccc(O)cc1,inactive,inactive,inactive,inactive,,inactive,inactive,inactive,inactive,inactive,,
Clc1cccc(Cl)c1NC1=NCCN1,inactive,inactive,inactive,inactive,,inactive,inactive,inactive,inactive,inactive,,
CCCN(CCC)C(=O)SCC,inactive,inactive,inactive,inactive,,inactive,inactive,inactive,inactive,12.3 µM (active),,
COc1c2ccoc2cc2oc(=O)ccc12,,inactive,inactive,inactive,,inactive,inactive,inactive,inactive,inactive,,
CCCCCCC(=O)O,inactive,inactive,inactive,inactive,,inactive,inactive,inactive,inactive,inactive,,
CN=C(NC#N)NCCSCc1nc[nH]c1C,inactive,inactive,inactive,inactive,,inactive,inactive,inactive,inactive,inactive,,
CC(=O)OCc1ccc2c(c1)OCO2,inactive,inactive,inactive,inactive,,inactive,inactive,inactive,inactive,inactive,,
CC(=O)C(C)C,,inactive,inactive,inactive,,inactive,inactive,inactive,inactive,inactive,,
